Results published in PubChem BioAssay AID431 (Sanford-Burnham Center for Chemical Genomics, 2006).
Screen size: about 63,000 compounds; about 1,100 (1.7%) were called active. Only a selection was taken, and actives are over-represented in it overall. Results with a measured potency or affinity are listed apart. Unmarked numbers belong to inactive results.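 The calls were made as follows: active = compounds whose percent cytotoxicity in the single-dose primary screen, scaled between solvent and toxic-drug controls, exceeds 50; inactive = the rest.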

Assay: viability loss of HPDE-C7K cells – cell-based, fluorescence, HTS, primary screen (AID 431);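 also: 0% = DMSO solvent wells and 100% = doxorubicin-treated wells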
Conditions: HPDE-C7K KRASV12 cells, Alamar Blue viability, 48 h; at 10 µM; active compounds read high

SMILES	cytotoxicity
Cn1c(=O)oc2cc(S(=O)(=O)NCCc3ccccc3)ccc21	-10.4%
Cc1ccc(C(C)NC(=O)c2c(C)noc2C)cc1C (stereo unspecified)	-2.1%
COc1ccc(-n2c3c(cc(C(=O)Nc4ccc5c(c4)C(=O)NC5=O)c2=O)C(=O)CCC3)cc1	61.2% (active)
FC(F)(F)c1cc(-c2ccco2)nc(-n2cnc3ccccc32)n1	41.5%
Cc1ccc(C(=O)C(C)OC(=O)C2CC(=O)N(C3CCCCC3)C2)cc1 (stereo unspecified)	-11.4%
CCN(c1ccccc1)S(=O)(=O)c1ccc(C(=O)Nc2nnc(COC)o2)cc1	44.5%
Cc1cc(-c2ccccc2)nc(=O)[nH]1	-3%
COCCn1nnnc1SCC(=O)N1CCCCC1	-12.2%
Cc1nc2sc(C(c3cccc(F)c3)N3CCC(O)CC3)c(O)n2n1 (stereo unspecified)	-0.3%
O=S(=O)(NCCO)c1cccc2cccnc12	-9.3%
COCCN(CC(=O)NCc1ccccc1)C(=O)CCC(=O)Nc1ccccn1	4.7%
Cc1nnc(NC(=O)CSc2nnc(CNC(=O)c3ccccc3)n2-c2ccccc2)s1	-0.6%
CSCC[C@@H](Nc1nc(-c2ccccc2)nc2c1oc1ccccc12)C(=O)O	20%
COc1cc(C2CC(=O)c3cnc(NC(=O)COc4ccccc4)nc3C2)cc(OC)c1OC (stereo unspecified)	-19.4%
O=C(CNCCC1=CCCCC1)Nc1ccccc1N1CCCCC1	74.2% (active)
CCCCc1ccc(NC(=O)CSC2=C(C#N)C(c3ccco3)C3=C(CCCC3=O)N2)cc1 (stereo unspecified)	79.6% (active)
CCCCn1c(SCC(=O)NCc2ccco2)nnc1-c1ccoc1C	-26.4%
COC(=O)c1ccccc1S(=O)(=O)N(Cc1ccco1)Cc1cc2cc(OC)ccc2[nH]c1=O	-1.7%
Cc1oc(-c2cccs2)nc1CS(=O)CC(=O)NCCCOC(C)C (stereo unspecified)	-12.2%
O=C(Nc1ccc2oc(-c3ccccc3F)nc2c1)c1ccc2c(c1)OCCO2	83.6% (active)
CCOC(=O)N1CCC(NC(=O)Cn2c3c(c(-c4ccccc4Cl)cc2=O)CCC3)CC1	4.9%

SMILES	cytotoxicity
O=C(CCN1C(=O)COc2ccccc21)NCCN1CCN(c2ccccc2F)CC1	2%
O=C(Cc1ccc(Cl)c(Cl)c1)OCC(=O)c1ccc[nH]1	-10.8%
CCCCc1c(C)nc(N)[nH]c1=O	1.6%
COc1ccc(C(C)(C)C)cc1NC(=O)Nc1ccc2c(c1)OCO2	50.7% (active)
COc1cccc(C=Nc2cc(C)on2)c1O	7.3%
COc1ccccc1-n1cnc2cc(NCc3ccco3)ccc21	66.4% (active)
Nc1ccc(CCS(N)(=O)=O)cc1	12.4%
COc1ccc(-n2nnc3c(SCc4ccccc4)ncnc32)cc1	2.7%
CCOC(=O)c1[nH]c2ccc(F)cc2c1NC(=O)CN1CCN(C/C=C/c2ccccc2)CC1	65% (active)
COCc1cc(CN2CCCC2)c(O)c2ncccc12	-4.6%
CC1(N2CCOCC2)CC2(O)C(=[N+]1[O-])CCc1c2no[n+]1[O-] (stereo unspecified)	58.3% (active)
CC(=O)c1cccc(NC(=O)CN(Cc2ccccc2)S(C)(=O)=O)c1	-3.4%
CCc1ccccc1N(C(=O)c1cccs1)C1C=CS(=O)(=O)C1 (stereo unspecified)	-8.1%
CCCCn1c(NC(=O)CC)c(C#N)c2nc3ccccc3nc21	-5.1%
Cc1cc(N2C(=O)C(=O)/C(=C(/O)c3ccc(F)cc3)C2c2cccc(Br)c2)no1 (stereo unspecified)	72.5% (active)
COc1ccc(OC)c(C2=Nn3c(nnc3-c3cc(OC)c(OC)c(OC)c3)SC2)c1	10.4%
O=C(Nc1nccs1)Oc1ccccc1	0.7%
CC(=O)c1c(C)[nH]c(C(=O)OCC(=O)Nc2cc(C(F)(F)F)ccc2N2CCOCC2)c1C	14.5%
CCOC(=O)C1=C(C)NC2=C(C(=O)c3ccccc32)C1c1cccnc1 (stereo unspecified)	12.3%
OCCN1CCN(C(=S)c2ccc(Cl)cc2)CC1	-18.6%
CC(C)(CSc1nncn1N)NS(=O)(=O)c1ccc(Cl)cc1	0%

SMILES	cytotoxicity
CCN1CCCC1CN(Cc1cc2cc(C)cc(C)c2[nH]c1=O)C(=O)Nc1ccccc1OC (stereo unspecified)	20.9%
C=CCc1cccc(/C=N/c2ncn[nH]2)c1O	18.3%
Cc1nnc2sc(-c3csc4c3CCCC4)nn12	3.5%
O=C(c1ccco1)N1c2ccccc2Sc2ccccc21	4.1%
CCN(CC(=O)N1CCOCC1)S(=O)(=O)c1ccc(C)cc1	-7.2%
COC(=O)c1ccc(CN(c2ccc(C)cc2)S(=O)(=O)c2ccc3c(c2)OCCO3)o1	7.1%
COC(=O)c1ccccc1NC(=O)c1ccc(-c2ccccc2F)o1	90.9% (active)
Cn1c(CCCCCN)nc2ccccc21	-27.2%
Cc1ccc2c(c1)N(CCC(=O)NCc1ccc3c(c1)OCO3)C(=O)CO2	-4.5%
C=CCNc1nc(-c2sc(NC(=O)CC)nc2C)cs1	31.5%
Nc1c(N2CCN(c3ccccc3)CC2)c2ccccc2oc1=O	-3.7%
COc1cc(C2C(C(C)=O)=C(C)Nc3ncnn32)ccc1O (stereo unspecified)	2.2%
COCCN(C(=O)CCC(=O)Nc1cccnc1)C(C(=O)NC1CCCCC1)c1ccccc1 (stereo unspecified)	-2.1%
COc1cc(NC(=O)NCc2ccncc2)cc(OC)c1OC	-5.3%
CCCCn1c(SCC(=O)Nc2cc(C)on2)nc2ccsc2c1=O	-1.8%
OCCSc1nc(-c2cccnc2)nc2ccccc12	2.2%
COc1ccc(C(=O)OCCN2C(=O)c3ccccc3C2=O)cc1	1.1%
COC(=O)c1ccc(C(=O)OC)c(NC(=O)Nc2ccc3c(c2)OCO3)c1	-0.1%
CS(=O)(=O)Nc1cccc2cccnc12	14.8%
